Experimental data: PubChem BioAssay AID463173 (ICCB-Longwood Screening Facility, Harvard Medical School, 2010)
Hit rate of the full screen: of about 52,000 compounds, about 4,300 (8.3%) were called active. For the sample, actives were picked, then their nearest neighbours and some compounds at random. Unmarked numbers belong to inactive results. Rule as the data show it: active = survival mostly below about 52% (no sharp cut-off); inactive = mostly above about 56%.

Each molecule was assayed on DeltatarO mutant (assay: growth inhibition of S. aureus wild type versus tarO mutant, primary screen, teichoic acid synthesis inhibitors, RN4220, OD600 (AID 463173)). Conditions: OD600, 18 h, active compounds read low, screened at 18.75 µg/mL (by protocol).

SMILES	survival
CC(Oc1ccccc1)C(=O)Nc1nnc(S(=O)(=O)N2CCCCCC2)s1 (centres undefined)	50%
O=C(NCc1ccccc1)C(=O)NCC(c1ccco1)S(=O)(=O)c1cccs1 (centres undefined)	96%
COc1ccc(-c2nc(S(=O)(=O)c3ccccc3)c(N3CCCCC3)o2)cc1	74%
COc1ccc(-n2c(SCCC(C)C)nc3sc4c(c3c2=O)CC(C(C)C)OC4)cc1 (centres undefined)	30% (active)
CC(=O)Nc1ccc(S(=O)(=O)N2CCN(Cc3ccccc3Cl)CC2)cc1	62% (active)
COc1cc(OC)cc(-c2nc3n(n2)C(c2ccccc2F)C(C(=O)Nc2cccnc2)=C(C)N3)c1 (centres undefined)	45% (active)
COc1ccc2c(c1)c1c(c(=O)n(-c3ccccc3)c(=O)n1CC(=O)NCc1ccc(C)cc1)n2C	83%
CN1CCN(CCNC(=O)c2cnn(-c3ccc(Cl)cc3)c2C2CCN(C(=O)OC(C)(C)C)CC2)CC1	69%
CCOc1ccccc1N1CC(c2nc3ccccc3n2CCOc2ccc(C(C)(C)C)cc2)CC1=O (centres undefined)	62%
CC(C)CNS(=O)(=O)c1ccc(N2CCCCS2(=O)=O)cc1	82%
COc1cccc(-n2c(=O)c3sc4ccccc4c3n(CC(=O)Nc3ccccc3C)c2=O)c1	74%
Cc1ccccc1Cn1c(=O)n(-c2ccc(Cl)cc2)c(=O)c2c3c(sc21)CCCC3	114%
NC(=O)c1ccccc1NS(=O)(=O)c1ccccc1	97%
CCc1cccc2sc(N3CCN(C(=O)C4CC4)CC3)nc12	94%
O=C(Nc1nnc(S(=O)(=O)N2CCCc3ccccc32)s1)c1ccccc1Cl	28% (active)
O=C(Cn1cc(S(=O)(=O)Cc2cccc(Cl)c2)c2ccccc21)NCc1ccccc1Cl	91%
O=C(NCC(c1cccnc1)N1CCc2ccccc21)c1ccc(F)cc1 (centres undefined)	100%
CCC(=O)N1CCc2cc(Br)cc(S(=O)(=O)NCc3ccccc3)c21	66%
CC(C)CC(=O)N1c2nc(C(C)C)nn2C2(CCCCC2)[C@@H]2CCCC[C@@H]21	79%
CCN1CCN(c2ncc3c(n2)CCN(Cc2cc(Br)cs2)C3)CC1	6% (active)
Fc1ccccc1N1CCN(c2ncnc3c2nc2n3CCCC2)CC1	84%
CCS(=O)(=O)N1N=C(c2ccc(C)cc2)CC1c1cc2ccc(OC)cc2nc1Cl (centres undefined)	44% (active)
Cc1ccc(Cn2c(C(=O)O)c(CNCc3cccs3)c3ccc(C)cc32)cc1	48% (active)
CCOc1ccccc1C1CC(=O)Nc2c1c(=O)n(C)c1ncnn21 (centres undefined)	164%
Cc1ccc(NC(=O)NCc2ccc3c(c2)CCN3C(=O)c2ccccc2)c(Cl)c1	82%
Cc1ccc(CCNC(=O)c2ccc(CSCc3ccccc3Cl)o2)cc1	87%
O=C(NCCCN1CCCCC1)c1sc2ncccc2c1-n1cccc1	92%
Cc1nnc(SCC(=O)Nc2ccc(N(C)C)cc2)[nH]c1=O	77%
COc1ccc(N2CCN(c3ncnc4c3cnn4C)CC2)cc1	75%
